Test results taken from PubChem BioAssay (NCATS).
Records with an inconclusive call do not appear. The source made the active and inactive calls. The call rests on the fitted dose curve; in most records, active means well fitted cell-killing curve with a large enough effect; inconclusive means small, poorly fitted or top-dose-only effect, or effect the other way; inactive means flat fitted curve, though single readings scatter.

What was measured:
Assay in all cases: Primary qHTS to identify gynecologic anti-cancer compounds using libraries of approved drugs and bioactive compounds (AID 1345084); further: nearly all actives have a fitted effect of over 55% in size
Settings in all cases: Gynecologic cancer cell panel viability, ATPlite luminescence, 48 h; series mostly up to 57.5 µM
OV90 = tested on: OV90
Method in brief: (§1)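 48 h compound exposure at 37 C, 5% CO2; five-point qHTS. ATPlite luminescence readout of cell ATP.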

PA-1 = tested on: PA-1
Method in brief: as §1

SKOV3 = tested on: SKOV3
Method in brief: as §1

Tov-21-G = tested on: Tov-21-G
Method in brief: as §1

Tov112D = tested on: Tov112D
Method in brief: as §1
On the % scale 0 is the no-effect control and ±100 the full control effect.

COc1cc(/C=C/C(=O)O[C@H]2C[C@@H]3C(C(=O)O)=CO[C@@H](O[C@@H]4O[C@H](CO)[C@@H](O)[C@H](O)[C@H]4O)[C@@H]3[C@H]2C)ccc1O
inactive: Potency (OV90) | Potency (PA-1) | Potency (SKOV3) | Potency (Tov-21-G) | Potency (Tov112D)

C/C=C(\C)C(=O)OC1CC2C(CC=C3CC(OC4CC(OC)C(OC5CC(OC)C(OC6CC(OC)C(OC7CC(OC)C(OC8CC(OC)C(OC9OC(CO)C(O)C(O)C9O)C(C)O8)C(C)O7)C(C)O6)C(C)O5)C(C)O4)CCC32C)C2(O)CCC(C(C)=O)C12C (stereo not given)
inactive: activity change, negative = cytotoxicity (OV90) -1.21% [at 6.55 µM] | activity change, negative = cytotoxicity (PA-1) -0.231% [at 6.55 µM] | activity change, negative = cytotoxicity (SKOV3) -2.08% [at 6.55 µM] | activity change, negative = cytotoxicity (Tov-21-G) 2.5% [at 6.55 µM] | activity change, negative = cytotoxicity (Tov112D) -1.72% [at 6.55 µM]

CC(=O)NCC1CN(c2ccc(-c3ccc(CNCc4cn[nH]n4)cc3)c(F)c2)C(=O)O1 (stereo not given)
inactive: Potency (OV90) | Potency (PA-1) | Potency (SKOV3) | Potency (Tov-21-G) | Potency (Tov112D)

C=CC1(C)CC2CCC3C(C)(C(=O)O)CCCC3(C)C2=CC1=O (stereo not given)
inactive: Potency (OV90) | Potency (PA-1) | Potency (SKOV3) | Potency (Tov-21-G) | Potency (Tov112D)

COc1cccc(C(=O)NCCNc2nc3cc(C)cc(C)c3cc2C#N)c1
inactive: Potency (OV90) | Potency (PA-1) | Potency (SKOV3) | Potency (Tov-21-G) | Potency (Tov112D)

CC1(C)CCC[C@@]2(C)[C@H]1[C@H](O)C=C(CO)[C@]2(O)CO
inactive: Potency (OV90) | Potency (PA-1) | Potency (SKOV3) | Potency (Tov-21-G) | Potency (Tov112D)

CC/C=C\C(O)C(O)C1=C(C)C(=O)C2(O1)C(=O)NC(OC)(C(=O)c1ccccc1)C2O (stereo not given)
inactive: Potency (OV90) | Potency (PA-1) | Potency (SKOV3) | Potency (Tov-21-G) | Potency (Tov112D)

CC1(C)CC[C@]2(C(=O)O[C@@H]3O[C@H](CO)[C@@H](O)[C@H](O)[C@H]3O)[C@H](O)C[C@]3(C)C(=CCC4[C@@]5(C)CC[C@H](O[C@@H]6OC[C@@H](O)[C@H](O)[C@H]6O)[C@@](C)(C(=O)O)C5CC[C@]43C)[C@@H]2C1 (stereo not given in full)
inactive: Potency (OV90) | Potency (PA-1) | Potency (SKOV3) | Potency (Tov-21-G) | Potency (Tov112D)

CC1(CO)CCCC2(C)C3COC(=O)C3=CC(O)C12 (stereo not given)
inactive: Potency (OV90) | Potency (PA-1) | Potency (SKOV3) | Potency (Tov-21-G) | Potency (Tov112D)

CC1(C)C2CC[C@]3(C)C(C(=O)C=C4[C@H]5C[C@@](C)(C(=O)O)CC[C@]5(C)CC[C@]43C)[C@@]2(C)CC[C@@H]1O (stereo not given in full)
inactive: Potency (OV90) | Potency (PA-1) | Potency (SKOV3) | Potency (Tov-21-G) | Potency (Tov112D)

C[C@H](/C=C/[C@@]1(O)[C@H](C)CC(=O)CC1(C)C)O[C@@H]1O[C@H](CO[C@@H]2OC[C@@H](O)[C@H](O)[C@H]2O)[C@@H](O)[C@H](O)[C@H]1O
inactive: Potency (OV90) | Potency (PA-1) | Potency (SKOV3) | Potency (Tov-21-G) | Potency (Tov112D)

O=C(Nc1ccn(Cc2c(F)cccc2C(F)(F)F)n1)c1c(F)cccc1F
inactive: activity change, negative = cytotoxicity (OV90) 0.656% [at 11.6 µM] | activity change, negative = cytotoxicity (PA-1) 10.8% [at 11.6 µM] | activity change, negative = cytotoxicity (SKOV3) 9.68% [at 11.6 µM] | activity change, negative = cytotoxicity (Tov-21-G) 10.6% [at 11.6 µM] | activity change, negative = cytotoxicity (Tov112D) 3.93% [at 11.6 µM]

C/C=C(\C)C(=O)OC[C@H]1O[C@@H](O[C@H]2[C@@H](O[C@H]3O[C@H](COC(=O)/C(C)=C/C)[C@@H](O)[C@H](O)[C@H]3O[C@@H]3O[C@H](COC(=O)/C(C)=C/C)[C@@H](O)[C@H](OC(=O)/C(C)=C/C)[C@H]3O)O[C@H](COC(=O)/C(C)=C/C)[C@@H](O)[C@@H]2O)[C@H](O)[C@@H](O)[C@@H]1O
inactive: activity change, negative = cytotoxicity (OV90) -7.83% [at 11.6 µM] | activity change, negative = cytotoxicity (PA-1) 0.401% [at 11.6 µM] | activity change, negative = cytotoxicity (SKOV3) -1.49% [at 11.6 µM] | activity change, negative = cytotoxicity (Tov-21-G) -1.7% [at 11.6 µM] | activity change, negative = cytotoxicity (Tov112D) 6.68% [at 11.6 µM]

CC(C)N(CCCNC(=O)Nc1ccc(C(C)(C)C)cc1)C[C@H]1O[C@@H](n2ccc3c(N)ncnc32)[C@H](O)[C@@H]1O
inactive: Potency (OV90) | Potency (PA-1) | Potency (SKOV3) | Potency (Tov-21-G) | Potency (Tov112D)

COC1OC(OC)C(O)(CCC2(C)C(C)CCC3(C)C2CC(O)C(O)C32CO2)C1O (stereo not given)
inactive: Potency (OV90) | Potency (PA-1) | Potency (SKOV3) | Potency (Tov-21-G) | Potency (Tov112D)

C=C(C)[C@@]1(O)C[C@@]2(C)C(=CC1=O)CC[C@@H](O)[C@@H]2C
inactive: Potency (OV90) | Potency (PA-1) | Potency (SKOV3) | Potency (Tov-21-G) | Potency (Tov112D)

C=C(C)[C@@H]1CC[C@]2(C(=O)O)CC[C@]3(C)[C@H](CCC4[C@@]5(C)CCC(=O)C(C)(C)C5C(O)C[C@]43C)C12 (stereo not given in full)
inactive: Potency (OV90) | Potency (PA-1) | Potency (SKOV3) | Potency (Tov-21-G) | Potency (Tov112D)

COC(=O)c1c(CC=C(C)C)c(OC2OC(CO)C(O)C(O)C2O)c2ccccc2c1OC1OC(CO)C(O)C(O)C1O (stereo not given)
inactive: Potency (OV90) | Potency (PA-1) | Potency (SKOV3) | Potency (Tov-21-G) | Potency (Tov112D)

C=C1CC/C=C(/CO)C(=O)C[C@@H]2[C@@H]1C[C@@]2(C)COC(C)=O
inactive: Potency (OV90) | Potency (PA-1) | Potency (SKOV3) | Potency (Tov-21-G) | Potency (Tov112D)

Cc1c(O)cc2c(c1O)COC1(O)CCCOC21 (stereo not given)
inactive: Potency (OV90) | Potency (PA-1) | Potency (SKOV3) | Potency (Tov-21-G) | Potency (Tov112D)
